Bioassay records as filed in PubChem.
NS1 inh: blocks influenza NS1 protein function; AID 2326; Potency, µM (titrated, usually from 46.1 µM); hit rate 0.4% among 270,000; further: actives are rising curves; nearly all actives have a fitted effect of over 50% in size
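In this qHTS, NS1 from influenza A is expressed in budding yeast, where it slows growth. Cells are switched from glucose to 2% galactose medium (pH 6.0, -URA), treated with compound, and growth recovery is read at OD600.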
Pf growth 48h: P. falciparum growth inhibition at 48 hours (one generation) | P. falciparum luciferase growth in erythrocytes, 48 h | Potency, µM (titrated, usually from 28.7 µM), actives largely listed as inhibitors | hit rate 5.9% among 310,000; active means well fitted inhibition curve with a large enough effect; inconclusive means small, poorly fitted or top-dose-only effect, or another doubt; inactive means no such curve, though single readings can be large or run the other way
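In quantitative HTS format, infected erythrocytes bearing luciferase-reporter parasites were treated for a single generation at 37 C. Luminescence after adding detection reagent served as the growth measure.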
SARS PLP yeast: SARS-CoV PLP inhibition in yeast; hit rate 0.19% among 330,000; Potency, µM (titrated, usually from 32.9 µM), most hits filed as activators; S. cerevisiae expressing SARS-CoV PLpro, growth rescue; further: nearly all actives have a fitted effect of over 55% in size
CHX counter: counter-screen for Shiga toxin inhibitors: cycloheximide protein synthesis inhibition; cell reporter, cycloheximide protein synthesis inhibition counterscreen; AID 2314; max response, %; hit rate 12% among 300,000; in the data active means max response mostly above about 13%, no sharp cut-off; inactive means mostly below about 14%; further: read at 38.3 µM for the half of the compounds with a filed dose
Shiga inhibitor: Shiga toxin inhibition | inhibition, % at 38.7 µM | Vero cells, Shiga toxin protein synthesis inhibition reporter | hit rate 9.2% among 290,000; in the data active means inhibition mostly above about 28%, no sharp cut-off; inactive means mostly below about 43%
Pf growth 96h: P. falciparum growth inhibition at 96 hours; AID 504834; hit rate 6.9% among 320,000; P. falciparum luciferase reporter growth, 96 h; Potency, µM (top dose mostly 28.7 µM), actives largely listed as inhibitors; active means well fitted inhibition curve with a large enough effect; inconclusive means small, poorly fitted or top-dose-only effect, or another doubt; inactive means no such curve, though single readings can be large or run the other way
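Luminescence readout: decreased luciferase signal marks inhibited growth of reporter-expressing P. falciparum in infected red cells (2% hematocrit, 0.05% parasitemia final), exposed to compound two generations (96 h, 37 C, 5% CO2).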
Hits are given with their value; - = inactive; ? = inconclusive; . = no result given; [ ] = another dose, or the depositor's remark. Most compounds without a hit are left out; they make up all but 21% or so of the library. Unless noted, the call rests on the fitted dose curve.

SMILES	NS1 inh	Pf growth 48h	SARS PLP yeast	CHX counter	Shiga inhibitor	Pf growth 96h
Cc1ccc(C(=O)N(C)CC(=O)Nc2ccc(Cl)c(C(F)(F)F)c2)cc1S(=O)(=O)N1CCCCC1	.	9.3µM	-	.	.	?
Cc1ccccc1-c1nnn(CC(=O)Nc2ccc3c(c2)OCO3)n1	-	-	-	-	-	-
C[n+]1cc(C(=O)N2CCCCC2)ccc1/C=C/c1c[nH]c2ccccc12	-	?	-	-	-	0.41µM
COc1ccc(O)c(C(=O)c2cc(C#N)c(=O)n(-c3ccc(Cl)cc3)c2)c1	-	7.4µM	-	-	-	5.9µM
CCOC(=O)N1CCC(n2c(SCC(=O)Nc3ccccc3OC)nc3ccccc3c2=O)CC1	-	10µM	-	-	-	-
O=C(c1cccc(NS(=O)(=O)c2ccc(F)c(F)c2)c1)N1CCCCC1	.	-	-	.	.	-
CC(C)(C)OC(=O)N1CCC(NC(=O)c2nc[nH]c2C(=O)N2CCN(c3ccccc3)CC2)CC1	.	.	-	.	.	.
CCOC(=O)c1cc2c(ccn2C)n1CC(=O)N1CCCC(C)C1 (stereo not drawn)	-	-	-	-	-	?
Cc1ccc(N2C(=O)NC(NS(=O)(=O)c3ccccc3)(C(F)(F)F)C2=O)cc1C (stereo not drawn)	?	-	-	-	-	?
CC(Sc1nc(-c2ccccc2)cc(C(F)(F)F)n1)C(=O)N1CCCCC1 (stereo not drawn)	-	?	-	-	-	-
CCC(C)(C)NC(=O)C(c1ccc(OC)cc1)N(C(=O)CCC(=O)Nc1cc(C)on1)C(C)(C)C (stereo not drawn)	-	?	-	-	-	12µM
Cc1ccc(C)c(NC(=O)CN(C)C(=O)COc2ncnc3sccc23)c1	-	-	-	-	-	-
Cc1ccc(C(=O)NCCN2C3=NC[C@H](C)N3C[C@H]2Cc2ccc(O)cc2)cc1Br	-	?	-	-	-	13µM
Nc1nc2c(ncn2[C@@H]2C=C[C@@H](CO)C2)c(=O)[nH]1	-	.	.	.	.	.
CCC(=O)c1ccc(N2CCN(C(=O)c3ccccc3)CC2)c(F)c1	-	-	-	-	-	-
CCOC(=O)CC(=O)CSc1nc(-c2cccnc2)ccc1C#N	-	10µM	-	14	-	.
COc1cc(NC(=O)COc2cccc(C)c2C)ccc1NC(=O)c1ccco1	-	-	-	-	-	?
COc1ccc(NC(=O)CCN2CCN(S(=O)(=O)c3ccc(Cl)cc3)CC2)cc1	-	?	-	-	-	.
Cc1ccc(NC(=O)C(C)Oc2ccccc2)cc1S(=O)(=O)N1CCCCCC1 (stereo not drawn)	.	6.6µM	-	.	.	?
Cc1cc(NC(=O)c2ccccc2Oc2ccccc2)no1	-	-	-	-	-	-
CN1C(=O)/C(=C/C=C2\SCCN2C)N(C)C1=S	.	-	-	49	121	?
CC1CC(C)CN(C(=S)SCc2nc(N)nc(Nc3ccccc3)n2)C1 (stereo not drawn)	-	?	-	-	-	?
Cc1ccc(CC(=O)Nc2nc3ccccc3s2)cc1	-	-	-	40	174	-
Cc1cccc(N2CCN(C(=O)C3COc4ccccc4O3)CC2)c1C (stereo not drawn)	-	?	-	24	52	?
Cc1ccnc(NC(=O)C2CCN(S(=O)(=O)c3ccc4c(c3)CC(C)N4C(=O)C3CCC3)CC2)c1 (stereo not drawn)	-	10.4µM	-	-	-	?
SMILES	NS1 inh	Pf growth 48h	SARS PLP yeast	CHX counter	Shiga inhibitor	Pf growth 96h
COc1ccc(C2(CNC(=O)/C=C/c3ccco3)CCCC2)cc1OC	-	6.6µM	-	-	-	?
Cn1nnnc1Sc1ncnc2scc(-c3cccs3)c12	.	?	-	.	.	?
Cc1cc(Cl)c2cc3ccccc3cc2n1	-	-	-	-	-	-
COc1ccc(C(C(=O)NC2CCCC2)N(C(=O)c2snc(-c3ccc(F)cc3)c2N)c2ccc(F)cc2)cc1 (stereo not drawn)	-	?	-	-	-	-
Cc1ccc2nc(SCC(=O)c3c(C)[nH]c4ccccc34)[nH]c2c1	?	-	-	21.1	-	-
COC(=O)c1ccc(COC(=O)CNC(=O)c2ccco2)cc1	-	-	-	-	-	.
Cc1cc(C)cc(N(C(=O)CNC(=O)c2ccco2)C(C(=O)NC2CCCCC2)c2ccncc2)c1 (stereo not drawn)	-	?	-	-	-	-
O=C(c1cccc(C(F)(F)F)c1)C1CCCN(C(=O)Cn2cncn2)C1 (stereo not drawn)	-	-	-	13	-	-
O=C(Nc1cccc(S(=O)(=O)N2CCOCC2)c1)[C@@H]1CCCN1S(=O)(=O)c1ccc(Cl)cc1	-	?	-	-	-	1.9µM
